Here are results for 15 compounds from PubChem BioAssay.

The nature of this assay: sensitizers of A549 cells to miR-34 induction, primary screen, imaging, A549 dox-inducible miR-34, nuclei and caspase counts (AID 1347080). Also: test concentration not given here. The conditions noted are these: A549 miR-34 inducible, Hoechst nuclei count, 48 h; measured here: total cells with miR-34 induction; stronger effect = lower value.
In the case of `CC(CNC(=O)c1cccnc1)NC(=O)c1cccnc1` (stereo not given), the cell count came out at 9140. Then `CCOC(=O)C(CCc1ccccc1)NC1CSC(c2cccs2)CN(CC(=O)O)C1=O` (stereo not given), with 8260; and `CNc1nc(Nc2cnn(C3CCN(C4COC4)CC3F)c2Cl)ncc1C(F)(F)F` (stereo not given), with 8480; and `C=C1CCC(O)CC1=CC=C1CCC[C@]2(C)C(C(C)C=CC(C)C(C)C)CC[C@@H]12` (stereo not given in full), with 7890. For `O=C(C=Cc1cccc(S(=O)(=O)Nc2ccccc2)c1)NO` the value was 1120; for `CCN1C(=CC(C)=O)Sc2ccc(OC)cc21`, 6850.

In the case of `CC1C[C@@H]2[C@@H](C(O)C[C@@]3(C)[C@H]2CC[C@@]3(O)C(=O)CO)[C@@]2(C)C=CC(=O)C=C12` (stereo not given in full), the cell count was 5500.

In the case of `Cc1onc(-c2ccccc2Cl)c1C(=O)NC1C(=O)N2C(C(=O)O)C(C)(C)S[C@@H]12` (stereo not given in full), the cell count turned out to be 9670. For `CC(CCC(=O)O)C1CC[C@H]2[C@@H]3CC[C@@H]4CC(O)CC[C@]4(C)[C@H]3CC[C@]12C` (stereo not given in full) the value was 7640; for `CC(=O)O[C@@]1(C(C)=O)CC[C@H]2[C@@H]3CCC4=CC(=O)CCC4=C3C(c3ccc(N(C)C)cc3)C[C@@]21C` (stereo not given in full), 6660. Take `CC1(C)S[C@@H]2C(NC(=O)Cc3ccccc3)C(=O)N2C1C(=O)O` (stereo not given in full): the cell count was determined as 7910. As for `O=C1c2ccc(Nc3ccc(F)cc3F)cc2CCc2ccc(OCC(O)CO)cc21` (stereo not given), the cell count came out at 6890. Then `COc1cc2ncnc(Sc3nnc(C)s3)c2cc1OC`, with 5380; and `CC(C)(F)CC(NC(c1ccc(-c2ccc(S(C)(=O)=O)cc2)cc1)C(F)(F)F)C(=O)NC1(C#N)CC1` (stereo not given), with 7020; and `CC(NC(=O)C(C#N)=Cc1cccc(Br)n1)c1ccccc1` (stereo not given), with 1620.
